The values that follow come from the supplement of paper PMC12494721.

Counter-ions that a name gives are not always drawn.

Settings in all cases: incubation time: 27 h, anaerobic, 37 °C;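 for the amine columns active = adjusted P below 0.05 in both replicates with a change the same way and a mean fold change under 0.8 or over 1.25; inactive = the rest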
The subject of assay [1] is Clostridium sporogenes DSM 1664. Nature of the assay: growth (OD595) fold change vs plate DMSO controls (fold change (ratio)); higher = more growth. A digest of the protocol: (§1)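 Growth is expressed as the fold change relative to the median of the DMSO control wells on each plate. Cultures in mGAM were grown anaerobically in 96-well plates for 27 h at 37 °C, shaken, and read at 595 nm. Readings were blank-subtracted, corrected for compound background with 20 µM compound solutions in water, and converted to OD with a calibration factor of 5. Fold changes above 1.5 were set to NA, and each value is the mean of 2 biological replicates.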

For assay [2], the system named is Escherichia coli IAI1. Described as above. A digest of the protocol:
as §1

The subject of assay [3] is Klebsiella aerogenes DSM 30053. The assay is described as above. A digest of the protocol:
as §1

The test system of assay [4] is Ruminococcus gnavus DSM 108212. The description is as above. A digest of the protocol:
as §1

In assay [5] the test system is Klebsiella aerogenes DSM 30053. Nature of the assay: fold change of Histamine concentration vs plate DMSO controls (fold change (ratio)); higher = more amine produced, active = hit call of the paper (significant change in both replicates, either direction). A digest of the protocol:
(§2)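 Each value is the fold change relative to DMSO-only wells on the same plate. Four gut bacterial strains were grown anaerobically in mGAM at 37 °C for 27 h in 80 µL wells, starting at OD 0.1 before a 1:1 dilution, with compounds at 20 µM final (sweeteners 50 µM). Whole cultures were extracted with cold acetonitrile/methanol containing 0.1% formic acid, centrifuged, and amines were quantified by LC–triple-quadrupole MS (dynamic MRM) against external calibration curves with within-batch drift correction. Values are means of 2 biological replicates.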

For assay [6], the system named is Clostridium sporogenes DSM 1664. Nature of the assay: fold change of Tryptamine concentration vs plate DMSO controls (fold change (ratio)); higher = more amine produced, active = hit call of the paper (significant change in both replicates, either direction). A digest of the protocol:
as §2

Assay [7] concerns Ruminococcus gnavus DSM 108212. Described as above. A digest of the protocol: as §2
Assay [8] has as its system Escherichia coli IAI1. Nature of the assay: fold change of Putrescine concentration vs plate DMSO controls (fold change (ratio)); higher = more amine produced, active = hit call of the paper (significant change in both replicates, either direction). A digest of the protocol:
as §2

Assay [9] has as its system Klebsiella aerogenes DSM 30053. The assay is described as above. A digest of the protocol:
as §2

Assay [10] relates to Escherichia coli IAI1. Nature of the assay: fold change of Cadaverine concentration vs plate DMSO controls (fold change (ratio)); higher = more amine produced, active = hit call of the paper (significant change in both replicates, either direction). A digest of the protocol: as §2
The test system of assay [11] is Klebsiella aerogenes DSM 30053. Described as above. A digest of the protocol: as §2
The test system of assay [12] is Ruminococcus gnavus DSM 108212. Nature of the assay: fold change of 2-Phenylethylamine concentration vs plate DMSO controls (fold change (ratio)); higher = more amine produced, active = hit call of the paper (significant change in both replicates, either direction). A digest of the protocol: as §2

Take `CC1CC(OC(=O)c2ccccc2O)CC(C)(C)C1` (centres undefined) [Homosalate] (20 µM): the growth in [1] stood at 1.2; in assay [2] it was 0.987; in assay [3], 0.984; in assay [4], 1.1. Besides, the “fold change of Histamine concentration” value in assay [5] was 1.04 (inactive). The “fold change of Tryptamine concentration” value was 0.994 (inactive) in assay [6] and 0.952 (inactive) in [7]. Besides, the “fold change of Putrescine concentration” value in assay [8] was 1.23 (inactive); in [9] it was 1 (inactive). Also, the “fold change of Cadaverine concentration” value in assay [10] is 1 (inactive); in [11], 0.986 (inactive). The “fold change of 2-Phenylethylamine concentration” value in assay [12] was 0.922 (inactive).

For `CN(C/C=C/c1ccccc1)Cc1cccc2ccccc12` [Naftifine hydrochloride] (20 µM), the growth was determined as 1.08 in assay [1], 1.21 in assay [2], 0.994 in assay [3] and 0.89 in [4]. Besides, in assay [5], the “fold change of Histamine concentration” value was 0.999 (inactive). Moreover, the entries for the “fold change of Tryptamine concentration” value in assay [6] and in assay [7] were 0.99 (inactive) and 0.941 (inactive), respectively. For the same compound, the “fold change of Putrescine concentration” value in [8] was 1.08 (inactive); in [9], 0.996 (inactive). The “fold change of Cadaverine concentration” value was 1.34 (active) in assay [10] and 0.99 (inactive) in [11]. The “fold change of 2-Phenylethylamine concentration” value in assay [12] was 1.01 (inactive).

Turning to `NCCc1cc[nH]n1` [Betazole hydrochloride] (20 µM), the growth was 1.01 in assay [1], 0.989 in [2], 1.03 in [3] and 1.02 in assay [4]. The “fold change of Histamine concentration” value in [5] is 0.96 (inactive). For the same compound, the “fold change of Tryptamine concentration” value is 1 (inactive) in [6] and 1.04 (inactive) in assay [7]. For the same compound, the results for the “fold change of Putrescine concentration” value in assay [8] and in assay [9] were 0.987 (inactive) and 1.02 (inactive), respectively. Further, the “fold change of Cadaverine concentration” value in assay [10] and in assay [11] was 1 (inactive) each time. Besides, the “fold change of 2-Phenylethylamine concentration” value in [12] is 1.02 (inactive).

As for `CC(C)(C)NC(=O)[C@@H]1C[C@@H]2CCCC[C@@H]2CN1C[C@@H](O)[C@H](Cc1ccccc1)NC(=O)[C@H](CC(N)=O)NC(=O)c1ccc2ccccc2n1` [Saquinavir mesylate] (20 µM), the growth in assay [1] stood at 0.98; in assay [2], 1.1; in assay [3], 1.03; in assay [4], 1.12. In [5], the “fold change of Histamine concentration” value was 0.937 (inactive). Further, the “fold change of Tryptamine concentration” value in assay [6] is 0.966 (inactive); in assay [7], 0.979 (inactive). Besides, the “fold change of Putrescine concentration” value is 1.24 (inactive) in assay [8] and 0.993 (inactive) in [9]. Further, the results for the “fold change of Cadaverine concentration” value in assay [10] and in assay [11] were 0.944 (inactive) and 1.01 (inactive), respectively. Moreover, the “fold change of 2-Phenylethylamine concentration” value in assay [12] is 1.03 (inactive).

For the compound `CC(=O)N[C@@H](CC(C)C)C(=O)O` [N-Acetyl-L-leucine] (20 µM), the growth in [1] stood at 1.1; in assay [2], 0.831; in [3] it was 0.991; in assay [4], 1. For the same compound, the “fold change of Histamine concentration” value in assay [5] is 0.86 (inactive). Also, the entries for the “fold change of Tryptamine concentration” value in [6] and in assay [7] were 0.964 (inactive) and 1.03 (inactive), respectively. Also, the “fold change of Putrescine concentration” value in assay [8] was 0.892 (inactive); in assay [9], 1.01 (inactive). Besides, the “fold change of Cadaverine concentration” value in assay [10] was 1.07 (inactive); in [11] it was 1.03 (inactive). Further, the “fold change of 2-Phenylethylamine concentration” value in [12] is 1.04 (inactive).

`Cn1nnc2c(C(N)=O)ncn2c1=O` [Temozolomide] (20 µM): the growth is 1.09 in assay [1], 0.982 in [2], 0.992 in assay [3] and 1.23 in assay [4]. Besides, the “fold change of Histamine concentration” value in assay [5] was 0.956 (inactive). For the same compound, the “fold change of Tryptamine concentration” value in [6] is 0.977 (inactive); in assay [7], 1.02 (inactive). In addition, the “fold change of Putrescine concentration” value in assay [8] is 1 (inactive); in assay [9], 0.989 (inactive). For the same compound, the “fold change of Cadaverine concentration” value in assay [10] was 1.02 (inactive); in assay [11], 0.998 (inactive). Besides, the “fold change of 2-Phenylethylamine concentration” value in [12] was 1.01 (inactive).

Take `CN(C)c1nc(N(C)C)nc(N(C)C)n1` [Altretamine] (20 µM): the growth in [1] was determined as 0.899; in assay [2] it was 1.05; in assay [3], 0.993; in assay [4], 0.972. Also, in assay [5], the “fold change of Histamine concentration” value is 1.08 (inactive). For the same compound, the “fold change of Tryptamine concentration” value in assay [6] is 0.977 (inactive); in [7], 1.06 (inactive). Also, the “fold change of Putrescine concentration” value is 1.15 (inactive) in assay [8] and 1.04 (inactive) in assay [9]. Also, the “fold change of Cadaverine concentration” value in assay [10] is 1.01 (inactive); in assay [11], 1 (inactive). For the same compound, the “fold change of 2-Phenylethylamine concentration” value in [12] is 1.07 (inactive).

`CC(C)NC(=N)NC(=N)Nc1ccc(Cl)cc1` [Proguanil hydrochloride] (20 µM): the growth in assay [1] stood at 0.986; in [2], 0.955; in [3], 0.964; in [4], 0.969. Moreover, the “fold change of Histamine concentration” value in assay [5] was 1.06 (inactive). Moreover, the “fold change of Tryptamine concentration” value was 1.04 (inactive) in assay [6] and 1.03 (inactive) in assay [7]. Moreover, the “fold change of Putrescine concentration” value in [8] is 1.09 (inactive); in assay [9], 0.997 (inactive). Besides, the “fold change of Cadaverine concentration” value was 0.868 (inactive) in assay [10] and 0.979 (inactive) in assay [11]. Besides, in [12], the “fold change of 2-Phenylethylamine concentration” value was 1.02 (inactive).

As for `O=C(NCCO[N+](=O)[O-])c1cccnc1` [Nicorandil] (20 µM), the growth was found to be 1.03 in assay [1], 0.985 in assay [2], 0.928 in [3] and 1.35 in assay [4]. Besides, the “fold change of Histamine concentration” value in [5] was 1.06 (inactive). In addition, the “fold change of Tryptamine concentration” value in assay [6] is 1.04 (inactive); in [7], 1.03 (inactive). Moreover, the “fold change of Putrescine concentration” value in assay [8] is 1.05 (inactive); in [9], 1.03 (inactive). The “fold change of Cadaverine concentration” value was 0.981 (inactive) in [10] and 1 (inactive) in [11]. In addition, the “fold change of 2-Phenylethylamine concentration” value in assay [12] was 1 (inactive).

As to `CC(C)(C)NCC(O)c1cc(O)cc(O)c1` (centres undefined) [Terbutaline hemisulfate] (20 µM), the growth in assay [1] was found to be 0.98; in assay [2], 1.02; in assay [3], 1.05; in assay [4], 1.11. The “fold change of Histamine concentration” value in assay [5] was 1.02 (inactive). Moreover, the “fold change of Tryptamine concentration” value in [6] was 1.05 (inactive); in [7], 1.06 (inactive). Moreover, the “fold change of Putrescine concentration” value in assay [8] was 1.05 (inactive); in assay [9] it was 0.985 (inactive). The “fold change of Cadaverine concentration” value in assay [10] is 0.932 (inactive); in assay [11] it was 0.993 (inactive). Also, in assay [12], the “fold change of 2-Phenylethylamine concentration” value is 1.06 (inactive).

As to `O=c1[nH]cnc2c1ncn2[C@H]1CC[C@@H](CO)O1` [Didanosine] (20 µM), the growth is 1.07 in [1], 1.03 in assay [2], 1.03 in assay [3] and 1.08 in assay [4]. Besides, in assay [5], the “fold change of Histamine concentration” value was 0.958 (inactive). Besides, the “fold change of Tryptamine concentration” value was 0.992 (inactive) in [6] and 1.15 (inactive) in assay [7]. The results for the “fold change of Putrescine concentration” value in [8] and in [9] were 1.14 (inactive) and 1.08 (inactive), respectively. In addition, the “fold change of Cadaverine concentration” value in assay [10] was 1.69 (active); in assay [11] it was 1.03 (inactive). Further, the “fold change of 2-Phenylethylamine concentration” value in [12] is 1.16 (inactive).

Consider `CO/N=C(\C(=O)N[C@@H]1C(=O)N2C(C(=O)OCOC(=O)C(C)(C)C)=C(/C=C\c3scnc3C)CS[C@H]12)c1csc(N)n1` [Cefditoren Pivoxil] (20 µM), for which the growth came out at 0.809 in assay [1], 1.11 in assay [2], 1.03 in assay [3] and 0.996 in [4]. Besides, the “fold change of Histamine concentration” value in [5] is 0.988 (inactive). Besides, the figures for the “fold change of Tryptamine concentration” value in assay [6] and in assay [7] were 0.951 (inactive) and 1 (inactive), respectively. Further, the “fold change of Putrescine concentration” value in assay [8] was 0.864 (inactive); in assay [9], 1.12 (inactive). Also, the “fold change of Cadaverine concentration” value in assay [10] was 1.18 (inactive); in assay [11], 1.05 (inactive). Moreover, in assay [12], the “fold change of 2-Phenylethylamine concentration” value is 1.01 (inactive).
